Compound activity from PubChem.
Hits are enriched below; roughly 2.1% of the tested compounds scored in any of these assays.
Shn3 inh set2: reduction of Shn3 3'UTR firefly luciferase signal, primary screen, Schnurri-3 inhibitor project, cell-based, Clone20 osteoblasts, set 2; Clone20 osteoblast Shn3 3'UTR firefly luciferase, 24 h; inhibition, % at 12.5 µM; 360,000 tested, 0.52% active; AID 588674, 2011;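 active = mean inhibition of at least 75% with every replicate also reaching 75%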;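 note: 0% = median of neutral control wells and 100% = pilot-screen positive control compound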
EBV LMP1 NFkB: EBV LMP1-driven NF-kappaB luciferase reporter inhibitors, primary screen, cell-based, luminescence, single point. LMP1-induced NF-kappaB luciferase reporter cells. inhibition, % at 12.5 µM. 350,000 tested, 0.69% active; in the data active = inhibition above about 41%;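 note: 0% = neutral control wells and 100% = reference inhibitor control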
aSyn 5UTR inh: MLPCN primary screen, SNCA 5' untranslated region; 300,000 tested, 0.82% active; inhibition, % (tested at 7.5 µM); alpha-synuclein 5'UTR reporter, inhibitor activity; in the data active = inhibition above about 60%;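 note: H4 neuroglioblastoma cells stably carrying SNCA 5'UTR luciferase fusion; 0% = DMSO wells and 100% = positive control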
MITF TRPM1 inh: inhibitors of MITF-dependent TRPM1 promoter reporter, primary screen, cell-based, SK-MEL-5, single point, luciferase; SK-MEL-5 TRPM1 promoter luciferase, 24 h; inhibition, % at 12.5 µM; 330,000 tested, 0.83% active;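 active = mean inhibition across replicates of 60% or more, whatever share of single replicates reaches that level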
PAX8 reporter: inhibitors of PAX8-driven TPO luciferase reporter, primary screen, RMG-I cells, single concentration | AID 652154, 2013 | SteadyGlo, 24 h | 360,000 tested, 1.2% active | inhibition, % at 12.6 µM;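 active = mean replicate inhibition at least 60% with every replicate also reaching 60%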;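 note: luciferase light reporting Pax8 driven TPO promoter activity; plate controls were median of neutral control wells for no effect and mitoxantrone controls for full effect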
Active calls of the source: *.

`CC1(C)CC(=O)C=C(NCc2cccs2)C1` gave Shn3 inh set2 6.0, EBV LMP1 NFkB 1.0, aSyn 5UTR inh -3.5, MITF TRPM1 inh -3.5 and PAX8 reporter 18.4.
CCOC(=O)c1ccc(NC(=O)CCCN2C(=O)NC3(CCCC3)C2=O)cc1 was read as Shn3 inh set2 -23.0, EBV LMP1 NFkB -10.3, MITF TRPM1 inh -9.0 and PAX8 reporter -0.9.
Screening COC1=C(Nc2ccc(O)cc2)C(=O)c2ccccc2C1=O returned Shn3 inh set2 -2.0, EBV LMP1 NFkB 0.8, aSyn 5UTR inh -109.5, MITF TRPM1 inh 80.1* and PAX8 reporter 35.0.
For Oc1ccccc1Nc1nc(NCc2ccccc2)c2ccccc2n1 the results were Shn3 inh set2 89.2*, EBV LMP1 NFkB 4.2, aSyn 5UTR inh -37.1, MITF TRPM1 inh 2.9 and PAX8 reporter 48.8.
Screening COC(=O)c1ccc2nc(NC(=O)CSCC(=O)OCC(=O)c3ccccc3)sc2c1 returned Shn3 inh set2 -8.0, EBV LMP1 NFkB -20.4, aSyn 5UTR inh -72.6, MITF TRPM1 inh -0.7 and PAX8 reporter -7.4.
`Cc1cccc(S(=O)(=O)N2CCCCN3[C@H](CO)[C@H](c4ccc(C#CC(C)C)cc4)[C@H]3C2)c1` gave PAX8 reporter 78.2*.
Screening OCCNC(=S)NC1CCCCC1 returned Shn3 inh set2 -1.2, EBV LMP1 NFkB 0.7, aSyn 5UTR inh 3.9, MITF TRPM1 inh 2.2 and PAX8 reporter 13.1.
For Cc1ccc(C(=O)N/N=C/c2ccc(-c3cccc(C(F)(F)F)c3)o2)cn1 the results were Shn3 inh set2 14.9, EBV LMP1 NFkB 2.9, aSyn 5UTR inh 65.2*, MITF TRPM1 inh 12.7 and PAX8 reporter 25.4.
Screening O=C(Cc1ccccc1)NCC(=O)N/N=C/c1ccc([N+](=O)[O-])s1 returned Shn3 inh set2 -11.1, EBV LMP1 NFkB 0.5, aSyn 5UTR inh 3.7, MITF TRPM1 inh 82.7* and PAX8 reporter 21.9.
O=C(NC1CCCCCC1)C1c2ccccc2C(=O)N1Cc1cccs1 (configuration not stated) was read as Shn3 inh set2 -8.6, EBV LMP1 NFkB -10.4, aSyn 5UTR inh -35.5, MITF TRPM1 inh 5.4 and PAX8 reporter 91.3*.
`O=C(c1cccc(F)c1)N1CCCCN2[C@H](C1)[C@@H](c1ccc(/C=C/c3ccccc3)cc1)[C@@H]2CO` gave PAX8 reporter 20.7.
`OC(CNc1ccnc2cc(Cl)ccc12)CNC1CCCCC1` (configuration not stated) gave Shn3 inh set2 44.1, EBV LMP1 NFkB 0.7, MITF TRPM1 inh 90.9* and PAX8 reporter 28.8.
For COc1ccc(OC)c2c1sc(=NC(=O)C1CC1)n2C the results were Shn3 inh set2 12.9, EBV LMP1 NFkB -4.0, aSyn 5UTR inh 9.2, MITF TRPM1 inh 20.8 and PAX8 reporter 13.6.
For CN(C)C(=O)c1cccc(-c2ccccc2[C@@H]2[C@@H](C#N)N(C(=O)C3CC3)[C@H]2CO)c1 the results were PAX8 reporter 112.5*.
For COc1ccc(/C=C(\C#N)C(=O)NC(C)c2ccccc2)cc1O (configuration not stated) the results were Shn3 inh set2 0.0, EBV LMP1 NFkB 11.2, aSyn 5UTR inh 3.6, MITF TRPM1 inh -9.0 and PAX8 reporter 6.4.
For COc1ccc(NS(=O)(=O)c2ccc(OC)c(N(C)S(=O)(=O)c3ccc(Cl)cc3)c2)cc1 the results were Shn3 inh set2 87.3*, EBV LMP1 NFkB 31.2, aSyn 5UTR inh -24.8 and MITF TRPM1 inh 18.9.
CC(C)NC1(C(N)=O)CCN(Cc2ccccc2)CC1 was read as Shn3 inh set2 -0.7, EBV LMP1 NFkB -3.0, MITF TRPM1 inh -5.1 and PAX8 reporter 2.7.
CCCc1nc2oc3c(Cl)ncnc3c2c2c1CCCC2 was read as Shn3 inh set2 7.4, EBV LMP1 NFkB -3.7, aSyn 5UTR inh 7.6, MITF TRPM1 inh 27.7 and PAX8 reporter 9.9.
For COc1ccc(S(=O)(=O)Nc2ccc3c(c2)C(=O)N([C@H](C)CO)C[C@H](C)[C@@H](CN(C)C(=O)CCCN(C)C)OCCCC[C@@H](C)O3)cc1 the results were PAX8 reporter -11.4.
Screening CCOCCCNC(=O)/C(C#N)=C/c1ccc([N+](=O)[O-])o1 returned Shn3 inh set2 97.7*, EBV LMP1 NFkB -14.4, aSyn 5UTR inh -6.7, MITF TRPM1 inh 61.4* and PAX8 reporter 19.1.
`COc1ccccc1NS(=O)(=O)c1cccc(N=C2N=C(N)c3ccccc32)c1` gave Shn3 inh set2 13.0, EBV LMP1 NFkB -8.8, aSyn 5UTR inh 2.3, MITF TRPM1 inh 18.3 and PAX8 reporter 31.0.
For CCOC(=O)N1CCC(=NNC(=O)NC2CCCCC2)CC1 the results were Shn3 inh set2 0.1, EBV LMP1 NFkB 11.6, aSyn 5UTR inh -1.3, MITF TRPM1 inh -7.5 and PAX8 reporter -14.0.
C[C@H](CO)N1C[C@H](C)[C@H](CN(C)C(=O)Nc2ccccc2)Oc2ccc(NC(=O)Nc3ccc(C(F)(F)F)cc3)cc2C1=O was read as PAX8 reporter 74.0*.
`CCC(C)Sc1nc2c(c(=O)n1C)SC(C)C2` (configuration not stated) gave Shn3 inh set2 -2.8, EBV LMP1 NFkB -0.4, aSyn 5UTR inh 11.9 and PAX8 reporter -5.8.
CN(C)CCCNc1c2ccccc2nc2ccccc12 was read as Shn3 inh set2 94.3*, EBV LMP1 NFkB -30.9, aSyn 5UTR inh 70.8*, MITF TRPM1 inh inconclusive and PAX8 reporter 10.1.
`O=C(CN1C(=O)c2ccccc2S1(=O)=O)c1ccc2c(c1)OCCCO2` gave Shn3 inh set2 93.6*, EBV LMP1 NFkB 85.7*, aSyn 5UTR inh 114.4*, MITF TRPM1 inh 82.4* and PAX8 reporter 103.7*.
CC(=O)C[C@H]1c2ccccc2S(=O)(=O)N1C1CCCC1 was read as Shn3 inh set2 -8.1, EBV LMP1 NFkB -5.7, aSyn 5UTR inh 2.2, MITF TRPM1 inh 4.0 and PAX8 reporter 1.6.
O=C(Nc1ccc(Cl)cc1)Nc1csc([N+](=O)[O-])c1 was read as Shn3 inh set2 59.9, aSyn 5UTR inh 1.1 and PAX8 reporter 72.3*.
For CC(=O)Nc1ccc(S(=O)(=O)Nc2cccc(-c3ccc4nncn4n3)c2)cc1 the results were Shn3 inh set2 0.8, EBV LMP1 NFkB -7.4, aSyn 5UTR inh -9.8, MITF TRPM1 inh -1.9 and PAX8 reporter 1.1.
Screening Cc1ccccc1Cn1c(=N)n(CC(O)c2ccco2)c2ccccc21 (configuration not stated) returned Shn3 inh set2 0.7, EBV LMP1 NFkB 6.0, aSyn 5UTR inh 6.1 and MITF TRPM1 inh -3.8.
Screening Cc1ccccc1-c1cnc2c(c1)C(=O)N([C@H](C)CO)C[C@H](C)[C@@H](CN(C)Cc1cccnc1)O2 returned PAX8 reporter 7.7.
